# Data taken from PMC7862700, “An all-to-all approach to the identification of sequence-specific readers for epigenetic DNA modifications on cytosine”.
# Key:
# Assay in all cases: DAPPL (digital affinity profiling via proximity ligation, sequencing); 10 mM Tris-HCl pH 7.5, 50 mM NaCl, 1 mM DTT, 4% glycerol, room temperature, 30 min; GST-TFs on glutathione beads, 16-mer random dsDNA library, 0.1% formaldehyde crosslink after washing; high values mean tight binding
# FEV = biological target: T1, FEV (Homo sapiens, UniProt Q99581 1-238); details: protein: recombinant; tags: N-terminal GST; dsDNA, one strand shown
# T1 sequence: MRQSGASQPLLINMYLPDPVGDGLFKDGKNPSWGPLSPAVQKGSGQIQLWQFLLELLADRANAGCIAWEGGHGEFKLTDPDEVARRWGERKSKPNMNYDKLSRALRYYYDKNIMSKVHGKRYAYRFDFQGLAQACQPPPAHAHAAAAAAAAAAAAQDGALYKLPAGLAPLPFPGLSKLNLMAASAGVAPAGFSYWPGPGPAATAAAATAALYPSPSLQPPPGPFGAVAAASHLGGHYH
# How it was run: (§1)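 Each value of binding signal is a hexamer's read frequency for a factor divided by the same hexamer's frequency in the tag-only sample. Barcoded, bead-captured GST fusions of human transcription factors made in yeast were pooled with that sample and incubated with 200 nmole of a random double-stranded 16-mer DNA library in Tris/NaCl/DTT/glycerol buffer at room temperature for 30 min. Washing, 0.1% formaldehyde crosslinking, proximity ligation, PCR and Illumina NextSeq500 sequencing followed.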
# ETV5 = ETV5 (Homo sapiens, UniProt P41161 1-510); details: protein: recombinant; tags: N-terminal GST; dsDNA, one strand shown
# Chain of ETV5 (P41161 whole entry): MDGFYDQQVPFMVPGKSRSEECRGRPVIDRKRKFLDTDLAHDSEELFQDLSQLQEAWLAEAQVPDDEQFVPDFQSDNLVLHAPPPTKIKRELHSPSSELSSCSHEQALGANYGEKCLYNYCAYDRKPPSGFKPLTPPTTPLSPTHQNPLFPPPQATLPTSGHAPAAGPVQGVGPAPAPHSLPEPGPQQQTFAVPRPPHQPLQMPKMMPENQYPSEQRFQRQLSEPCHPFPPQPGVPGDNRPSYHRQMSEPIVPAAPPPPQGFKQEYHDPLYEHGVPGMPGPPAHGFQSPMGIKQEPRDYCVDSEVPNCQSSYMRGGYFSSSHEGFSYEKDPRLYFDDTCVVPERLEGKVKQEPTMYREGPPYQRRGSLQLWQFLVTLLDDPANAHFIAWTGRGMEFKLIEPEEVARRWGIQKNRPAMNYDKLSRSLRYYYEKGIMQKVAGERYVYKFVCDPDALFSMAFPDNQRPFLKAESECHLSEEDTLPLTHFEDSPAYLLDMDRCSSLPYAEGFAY
# How it was run: as §1
# HSF1 = HSF1 (Homo sapiens, UniProt Q00613 1-529); details: protein: recombinant; tags: N-terminal GST; chain copies: 3; dsDNA, one strand shown
# Chain of HSF1 (Q00613 whole entry): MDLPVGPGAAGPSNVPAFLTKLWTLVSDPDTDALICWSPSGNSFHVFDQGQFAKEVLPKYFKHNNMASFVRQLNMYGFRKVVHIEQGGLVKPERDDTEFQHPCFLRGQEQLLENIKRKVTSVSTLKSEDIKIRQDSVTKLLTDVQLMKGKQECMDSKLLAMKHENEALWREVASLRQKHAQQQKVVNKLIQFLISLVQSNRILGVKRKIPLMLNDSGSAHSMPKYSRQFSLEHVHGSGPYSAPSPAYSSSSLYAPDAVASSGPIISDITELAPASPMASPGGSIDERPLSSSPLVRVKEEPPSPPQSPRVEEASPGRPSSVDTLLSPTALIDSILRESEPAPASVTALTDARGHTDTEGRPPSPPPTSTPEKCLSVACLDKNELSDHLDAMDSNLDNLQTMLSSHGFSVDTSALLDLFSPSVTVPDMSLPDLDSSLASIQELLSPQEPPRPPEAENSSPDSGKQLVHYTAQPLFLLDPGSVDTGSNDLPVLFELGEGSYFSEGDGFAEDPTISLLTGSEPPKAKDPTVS
# How it was run: as §1
# SPIC = biological target: T2, SPIC (Homo sapiens, UniProt Q8N5J4 1-248); details: protein: recombinant; tags: N-terminal GST; dsDNA, one strand shown
# T2 sequence: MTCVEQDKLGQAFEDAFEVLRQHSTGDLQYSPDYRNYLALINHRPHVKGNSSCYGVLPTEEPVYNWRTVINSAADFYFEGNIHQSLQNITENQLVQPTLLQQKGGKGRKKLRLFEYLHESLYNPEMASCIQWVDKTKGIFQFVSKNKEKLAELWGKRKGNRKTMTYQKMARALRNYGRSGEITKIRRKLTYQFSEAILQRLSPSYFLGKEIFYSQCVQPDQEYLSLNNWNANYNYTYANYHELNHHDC
# How it was run: as §1
# ELF4 = ELF4 (Homo sapiens, UniProt Q99607 1-663); details: protein: recombinant; tags: N-terminal GST; dsDNA, one strand shown
# Chain of ELF4 (Q99607 whole entry): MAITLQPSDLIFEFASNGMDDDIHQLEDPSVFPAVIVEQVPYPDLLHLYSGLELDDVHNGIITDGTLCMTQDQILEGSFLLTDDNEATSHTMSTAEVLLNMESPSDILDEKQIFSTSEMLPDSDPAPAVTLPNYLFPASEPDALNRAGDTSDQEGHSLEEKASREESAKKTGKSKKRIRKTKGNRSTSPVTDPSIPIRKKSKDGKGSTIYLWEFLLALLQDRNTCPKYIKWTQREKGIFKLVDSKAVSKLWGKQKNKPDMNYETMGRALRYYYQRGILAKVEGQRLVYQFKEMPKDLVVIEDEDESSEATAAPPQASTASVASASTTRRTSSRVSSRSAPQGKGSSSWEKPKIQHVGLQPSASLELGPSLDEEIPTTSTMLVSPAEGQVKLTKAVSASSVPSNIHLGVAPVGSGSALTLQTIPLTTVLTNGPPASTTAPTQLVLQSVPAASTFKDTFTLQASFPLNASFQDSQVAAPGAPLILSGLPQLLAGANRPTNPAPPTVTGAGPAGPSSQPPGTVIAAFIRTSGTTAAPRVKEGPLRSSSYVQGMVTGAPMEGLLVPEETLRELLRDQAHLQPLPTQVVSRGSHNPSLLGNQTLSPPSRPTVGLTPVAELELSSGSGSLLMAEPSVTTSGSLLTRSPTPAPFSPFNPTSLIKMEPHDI
# How it was run: as §1
# ELK4 = biological target: T3, ELK4 (Homo sapiens, UniProt P28324-2 1-405); details: protein: recombinant; tags: N-terminal GST; dsDNA, one strand shown
# T3 sequence: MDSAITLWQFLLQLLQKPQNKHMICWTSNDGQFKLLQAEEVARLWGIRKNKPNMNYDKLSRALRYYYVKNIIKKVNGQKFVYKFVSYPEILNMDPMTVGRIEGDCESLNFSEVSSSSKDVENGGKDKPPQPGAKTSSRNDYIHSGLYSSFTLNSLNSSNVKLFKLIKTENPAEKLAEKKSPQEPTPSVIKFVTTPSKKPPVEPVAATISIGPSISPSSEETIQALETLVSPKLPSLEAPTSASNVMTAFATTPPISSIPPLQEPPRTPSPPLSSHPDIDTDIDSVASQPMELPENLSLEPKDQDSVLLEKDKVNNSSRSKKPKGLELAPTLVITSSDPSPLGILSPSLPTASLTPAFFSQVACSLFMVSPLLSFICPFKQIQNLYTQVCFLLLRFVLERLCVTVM
# How it was run: as §1
# ETV2 = biological target: T4, ETV2 (Homo sapiens, UniProt O00321 1-342); details: protein: recombinant; tags: N-terminal GST; dsDNA, one strand shown
# T4 sequence: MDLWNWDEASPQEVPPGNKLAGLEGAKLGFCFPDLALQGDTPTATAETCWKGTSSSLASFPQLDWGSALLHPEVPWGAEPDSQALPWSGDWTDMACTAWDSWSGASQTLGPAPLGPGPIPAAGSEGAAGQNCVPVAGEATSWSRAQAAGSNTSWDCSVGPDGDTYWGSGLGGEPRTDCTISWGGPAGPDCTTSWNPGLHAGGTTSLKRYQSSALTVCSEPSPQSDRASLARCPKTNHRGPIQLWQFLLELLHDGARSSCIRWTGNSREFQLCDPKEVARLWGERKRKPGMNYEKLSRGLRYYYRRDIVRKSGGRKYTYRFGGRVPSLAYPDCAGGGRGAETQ
# How it was run: as §1
# ELF3 = biological target: T5, ELF3 (Homo sapiens, UniProt P78545 1-371); details: protein: recombinant; tags: N-terminal GST; dsDNA, one strand shown
# T5 sequence: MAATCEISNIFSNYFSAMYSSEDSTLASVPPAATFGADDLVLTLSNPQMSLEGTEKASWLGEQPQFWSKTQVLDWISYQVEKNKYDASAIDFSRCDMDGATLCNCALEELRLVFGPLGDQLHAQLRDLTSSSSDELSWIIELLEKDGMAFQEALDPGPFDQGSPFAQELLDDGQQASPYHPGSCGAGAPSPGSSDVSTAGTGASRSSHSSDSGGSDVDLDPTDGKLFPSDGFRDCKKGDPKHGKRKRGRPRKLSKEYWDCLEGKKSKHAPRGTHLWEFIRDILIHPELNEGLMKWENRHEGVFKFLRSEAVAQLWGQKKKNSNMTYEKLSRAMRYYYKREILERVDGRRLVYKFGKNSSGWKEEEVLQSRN
# How it was run: as §1
# CRX = CRX (Homo sapiens, UniProt O43186 1-299); details: protein: recombinant; tags: N-terminal GST; dsDNA, one strand shown
# Chain of CRX (O43186 whole entry): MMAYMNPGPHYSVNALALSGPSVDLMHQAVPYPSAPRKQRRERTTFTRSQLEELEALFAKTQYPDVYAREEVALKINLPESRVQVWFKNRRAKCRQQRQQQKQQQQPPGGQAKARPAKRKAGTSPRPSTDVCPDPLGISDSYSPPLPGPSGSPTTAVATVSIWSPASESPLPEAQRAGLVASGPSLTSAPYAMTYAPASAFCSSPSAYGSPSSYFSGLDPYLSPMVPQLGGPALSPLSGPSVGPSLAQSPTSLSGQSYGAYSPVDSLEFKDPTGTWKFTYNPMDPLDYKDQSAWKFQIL
# How it was run: as §1
# ETV1 = ETV1 (Homo sapiens, UniProt P50549 1-477); details: protein: recombinant; tags: N-terminal GST; dsDNA, one strand shown
# Chain of ETV1 (P50549 whole entry): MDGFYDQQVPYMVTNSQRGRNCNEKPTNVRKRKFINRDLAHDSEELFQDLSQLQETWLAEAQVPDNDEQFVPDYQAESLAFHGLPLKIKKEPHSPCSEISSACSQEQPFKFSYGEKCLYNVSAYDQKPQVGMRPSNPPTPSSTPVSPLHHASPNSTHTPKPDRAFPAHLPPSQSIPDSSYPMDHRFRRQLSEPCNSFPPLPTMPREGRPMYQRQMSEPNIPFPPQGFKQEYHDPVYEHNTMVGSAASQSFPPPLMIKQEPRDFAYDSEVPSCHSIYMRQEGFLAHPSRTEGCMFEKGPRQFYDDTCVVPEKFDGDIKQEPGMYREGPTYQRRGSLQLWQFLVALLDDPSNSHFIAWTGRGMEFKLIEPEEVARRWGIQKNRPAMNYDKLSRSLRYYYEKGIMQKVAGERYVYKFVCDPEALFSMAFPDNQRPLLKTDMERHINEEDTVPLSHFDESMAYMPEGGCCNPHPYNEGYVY
# How it was run: as §1
# ERF = biological target: T6, ERF (Homo sapiens, UniProt P50548 1-548); details: protein: recombinant; tags: N-terminal GST; dsDNA, one strand shown
# T6 sequence: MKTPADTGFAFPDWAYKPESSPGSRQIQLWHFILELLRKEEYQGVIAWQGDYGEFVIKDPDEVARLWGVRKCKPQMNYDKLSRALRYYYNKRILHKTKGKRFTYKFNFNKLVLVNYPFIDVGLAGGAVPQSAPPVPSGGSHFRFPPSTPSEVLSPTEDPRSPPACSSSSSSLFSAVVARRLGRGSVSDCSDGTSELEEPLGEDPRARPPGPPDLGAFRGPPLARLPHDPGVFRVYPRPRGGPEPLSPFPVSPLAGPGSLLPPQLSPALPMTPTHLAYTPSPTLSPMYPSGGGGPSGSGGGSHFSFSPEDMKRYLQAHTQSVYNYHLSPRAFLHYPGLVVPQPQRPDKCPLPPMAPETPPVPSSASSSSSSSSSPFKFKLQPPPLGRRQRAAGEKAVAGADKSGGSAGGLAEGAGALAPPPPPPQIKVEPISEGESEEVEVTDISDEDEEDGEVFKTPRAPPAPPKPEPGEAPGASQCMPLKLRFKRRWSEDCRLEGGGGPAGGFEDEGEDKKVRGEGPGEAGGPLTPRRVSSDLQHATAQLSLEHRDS
# How it was run: as §1
# ETV3L = biological target: T7, ETV3L (Homo sapiens, UniProt Q6ZN32 1-361); details: protein: recombinant; tags: N-terminal GST; dsDNA, one strand shown
# T7 sequence: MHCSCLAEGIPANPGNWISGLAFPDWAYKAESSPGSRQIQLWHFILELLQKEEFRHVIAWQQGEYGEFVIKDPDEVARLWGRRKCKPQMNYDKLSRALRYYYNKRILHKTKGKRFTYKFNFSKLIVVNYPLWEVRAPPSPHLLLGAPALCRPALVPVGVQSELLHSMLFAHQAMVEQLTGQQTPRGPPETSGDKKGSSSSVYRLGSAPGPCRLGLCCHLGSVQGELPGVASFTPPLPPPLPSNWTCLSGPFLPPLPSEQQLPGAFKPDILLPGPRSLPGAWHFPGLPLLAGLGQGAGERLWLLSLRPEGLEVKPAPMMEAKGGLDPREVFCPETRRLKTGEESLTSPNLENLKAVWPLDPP
# How it was run: as §1
# ETS2 = biological target: T8, ETS2 (Homo sapiens, UniProt P15036 1-469); details: protein: recombinant; tags: N-terminal GST; dsDNA, one strand shown
# T8 sequence: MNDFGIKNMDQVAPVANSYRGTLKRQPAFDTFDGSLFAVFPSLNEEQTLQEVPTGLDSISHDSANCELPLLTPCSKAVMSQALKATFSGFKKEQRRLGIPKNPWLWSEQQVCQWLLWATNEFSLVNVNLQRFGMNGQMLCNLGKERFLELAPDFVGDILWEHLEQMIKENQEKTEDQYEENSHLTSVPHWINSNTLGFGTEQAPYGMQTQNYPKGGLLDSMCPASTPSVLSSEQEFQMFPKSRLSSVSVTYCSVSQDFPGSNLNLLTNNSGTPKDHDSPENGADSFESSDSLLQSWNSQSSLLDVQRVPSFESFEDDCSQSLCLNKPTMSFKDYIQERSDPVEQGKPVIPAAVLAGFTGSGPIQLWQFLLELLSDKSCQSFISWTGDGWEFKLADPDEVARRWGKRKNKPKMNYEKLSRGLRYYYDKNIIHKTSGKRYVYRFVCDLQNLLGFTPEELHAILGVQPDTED
# How it was run: as §1
# SPDEF = biological target: T9, SPDEF (Homo sapiens, UniProt O95238 1-335); details: protein: recombinant; tags: N-terminal GST; dsDNA, one strand shown
# T9 sequence: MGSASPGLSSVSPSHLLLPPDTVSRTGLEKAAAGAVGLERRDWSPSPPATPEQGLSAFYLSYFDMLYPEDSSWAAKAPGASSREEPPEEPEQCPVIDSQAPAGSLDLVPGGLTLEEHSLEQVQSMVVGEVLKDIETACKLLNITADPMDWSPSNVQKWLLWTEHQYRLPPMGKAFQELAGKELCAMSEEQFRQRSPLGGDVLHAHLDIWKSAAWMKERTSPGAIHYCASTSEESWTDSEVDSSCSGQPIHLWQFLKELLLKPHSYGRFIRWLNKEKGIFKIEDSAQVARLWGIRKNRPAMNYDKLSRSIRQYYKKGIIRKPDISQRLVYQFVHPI
# How it was run: as §1
# ETV7 = biological target: T10, ETV7 (Homo sapiens, UniProt Q9Y603 1-341); details: protein: recombinant; tags: N-terminal GST; dsDNA, one strand shown
# T10 sequence: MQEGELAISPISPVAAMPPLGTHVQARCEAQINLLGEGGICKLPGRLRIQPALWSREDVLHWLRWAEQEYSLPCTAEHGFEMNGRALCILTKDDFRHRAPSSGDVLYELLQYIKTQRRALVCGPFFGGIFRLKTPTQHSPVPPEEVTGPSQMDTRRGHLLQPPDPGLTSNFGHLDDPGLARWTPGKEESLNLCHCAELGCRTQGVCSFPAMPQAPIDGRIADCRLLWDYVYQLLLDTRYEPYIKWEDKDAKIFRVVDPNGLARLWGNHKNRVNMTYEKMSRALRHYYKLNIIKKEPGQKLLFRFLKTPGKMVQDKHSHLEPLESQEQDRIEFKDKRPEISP
# How it was run: as §1
# ELF5 = biological target: T11, ELF5 (Homo sapiens, UniProt Q9UKW6-2 1-255); details: protein: recombinant; tags: N-terminal GST; dsDNA, one strand shown
# T11 sequence: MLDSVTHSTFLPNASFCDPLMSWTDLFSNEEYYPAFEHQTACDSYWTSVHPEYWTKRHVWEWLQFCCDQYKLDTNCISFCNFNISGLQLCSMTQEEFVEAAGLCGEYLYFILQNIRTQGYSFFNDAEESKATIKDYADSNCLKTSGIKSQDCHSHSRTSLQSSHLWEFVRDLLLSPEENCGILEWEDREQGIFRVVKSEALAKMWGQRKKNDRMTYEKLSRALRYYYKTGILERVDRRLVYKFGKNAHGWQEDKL
# How it was run: as §1
# ETV3 = biological target: T12, ETV3 (Homo sapiens, UniProt P41162-2 1-143); details: protein: recombinant; tags: N-terminal GST; dsDNA, one strand shown
# T12 sequence: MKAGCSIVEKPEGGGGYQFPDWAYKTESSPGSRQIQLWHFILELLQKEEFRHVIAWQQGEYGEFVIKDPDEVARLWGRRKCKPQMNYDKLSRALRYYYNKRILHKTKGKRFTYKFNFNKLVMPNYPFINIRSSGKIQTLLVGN
# How it was run: as §1
# ETV6 = ETV6 (Homo sapiens, UniProt P41212 1-452); details: protein: recombinant; tags: N-terminal GST; dsDNA, one strand shown
# Chain of ETV6 (P41212 whole entry): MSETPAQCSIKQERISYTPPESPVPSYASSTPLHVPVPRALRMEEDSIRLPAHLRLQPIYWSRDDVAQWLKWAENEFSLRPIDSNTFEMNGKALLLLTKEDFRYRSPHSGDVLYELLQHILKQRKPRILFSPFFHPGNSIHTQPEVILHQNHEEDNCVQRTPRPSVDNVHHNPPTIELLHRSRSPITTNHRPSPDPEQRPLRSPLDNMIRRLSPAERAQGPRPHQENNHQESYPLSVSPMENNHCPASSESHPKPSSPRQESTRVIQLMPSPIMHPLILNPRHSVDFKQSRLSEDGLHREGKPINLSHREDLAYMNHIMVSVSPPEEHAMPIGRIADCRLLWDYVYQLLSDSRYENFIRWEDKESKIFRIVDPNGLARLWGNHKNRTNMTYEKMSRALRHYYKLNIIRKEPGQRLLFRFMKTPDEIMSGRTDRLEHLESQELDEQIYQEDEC
# How it was run: as §1
sequence,measurement,setting,value
CTTACA,binding signal,FEV,"1.18 fold enrichment (6-mer frequency, TF over GST control)"
same,binding signal,ETV5,"1.31 fold enrichment (6-mer frequency, TF over GST control)"
same,binding signal,HSF1,"1.31 fold enrichment (6-mer frequency, TF over GST control)"
same,binding signal,SPIC,"1.27 fold enrichment (6-mer frequency, TF over GST control)"
same,binding signal,ELF4,"1.25 fold enrichment (6-mer frequency, TF over GST control)"
same,binding signal,ELK4,"1.3 fold enrichment (6-mer frequency, TF over GST control)"
same,binding signal,ETV2,"1.28 fold enrichment (6-mer frequency, TF over GST control)"
same,binding signal,ELF3,"1.41 fold enrichment (6-mer frequency, TF over GST control)"
same,binding signal,CRX,"1.6 fold enrichment (6-mer frequency, TF over GST control)"
same,binding signal,ETV1,"1.24 fold enrichment (6-mer frequency, TF over GST control)"
same,binding signal,ERF,"1.34 fold enrichment (6-mer frequency, TF over GST control)"
same,binding signal,ETV3L,"1.26 fold enrichment (6-mer frequency, TF over GST control)"
same,binding signal,ETS2,"1.14 fold enrichment (6-mer frequency, TF over GST control)"
same,binding signal,SPDEF,"1.34 fold enrichment (6-mer frequency, TF over GST control)"
same,binding signal,ETV7,"1.23 fold enrichment (6-mer frequency, TF over GST control)"
same,binding signal,ELF5,"1.35 fold enrichment (6-mer frequency, TF over GST control)"
same,binding signal,ETV3,"1.29 fold enrichment (6-mer frequency, TF over GST control)"
same,binding signal,ETV6,"1.24 fold enrichment (6-mer frequency, TF over GST control)"
